What was measured:
Assay in all cases: DAPPL (digital affinity profiling via proximity ligation, sequencing); 10 mM Tris-HCl pH 7.5, 50 mM NaCl, 1 mM DTT, 4% glycerol, room temperature, 30 min; GST-TFs on glutathione beads, 16-mer random dsDNA library, 0.1% formaldehyde crosslink after washing; high values mean tight binding
Details in all cases: protein: recombinant; tags: N-terminal GST; dsDNA, one strand shown
ELK4 = target: T1, ELK4 (Homo sapiens, UniProt P28324-2 1-405)
T1 sequence: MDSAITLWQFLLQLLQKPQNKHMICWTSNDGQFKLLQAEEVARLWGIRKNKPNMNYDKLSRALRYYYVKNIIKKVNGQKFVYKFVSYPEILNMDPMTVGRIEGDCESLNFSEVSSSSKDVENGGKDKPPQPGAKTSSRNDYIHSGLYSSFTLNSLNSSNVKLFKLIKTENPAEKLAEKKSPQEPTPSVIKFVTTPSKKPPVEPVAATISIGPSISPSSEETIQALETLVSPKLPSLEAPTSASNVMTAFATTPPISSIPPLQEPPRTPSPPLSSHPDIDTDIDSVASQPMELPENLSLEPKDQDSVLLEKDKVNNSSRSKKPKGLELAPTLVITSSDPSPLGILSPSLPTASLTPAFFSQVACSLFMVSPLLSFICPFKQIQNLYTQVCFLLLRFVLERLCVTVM
Outline: (§1)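 Binding signal is each hexamer's read frequency for a factor divided by its frequency in the tag-only sample. The factors were GST-fused human transcription factors from yeast, captured on glutathione beads, DNA-barcoded and pooled with that sample. Pools were incubated with 200 nmole of a random double-stranded 16-mer DNA library in Tris/NaCl/DTT/glycerol buffer at room temperature for 30 min, then washed, crosslinked with 0.1% formaldehyde, proximity-ligated with BsaI/T4 ligase (1 h, 37 °C), PCR-amplified and sequenced on an Illumina NextSeq500.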

ELF3 = target: T2, ELF3 (Homo sapiens, UniProt P78545 1-371)
T2 sequence: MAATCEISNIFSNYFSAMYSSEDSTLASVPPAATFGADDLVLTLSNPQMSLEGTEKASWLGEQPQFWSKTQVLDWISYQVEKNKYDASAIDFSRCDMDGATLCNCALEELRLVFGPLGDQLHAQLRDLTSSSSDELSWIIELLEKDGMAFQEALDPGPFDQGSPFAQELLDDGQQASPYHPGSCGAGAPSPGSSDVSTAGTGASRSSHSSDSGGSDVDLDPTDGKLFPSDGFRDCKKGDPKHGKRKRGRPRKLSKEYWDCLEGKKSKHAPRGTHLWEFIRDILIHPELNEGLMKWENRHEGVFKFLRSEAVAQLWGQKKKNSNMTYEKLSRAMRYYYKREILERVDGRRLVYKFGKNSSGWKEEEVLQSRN
Outline: as §1

CRX = CRX (Homo sapiens, UniProt O43186 1-299)
Sequence of CRX (O43186 whole entry): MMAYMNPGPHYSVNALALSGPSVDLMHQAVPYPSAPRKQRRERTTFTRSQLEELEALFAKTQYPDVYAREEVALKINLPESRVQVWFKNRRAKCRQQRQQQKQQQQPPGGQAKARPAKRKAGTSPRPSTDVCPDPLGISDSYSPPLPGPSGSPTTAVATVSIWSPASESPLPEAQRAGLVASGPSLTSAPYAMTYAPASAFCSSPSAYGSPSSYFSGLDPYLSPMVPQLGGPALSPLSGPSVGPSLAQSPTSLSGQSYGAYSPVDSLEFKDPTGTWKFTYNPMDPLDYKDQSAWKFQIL
Outline: as §1

ETV1 = ETV1 (Homo sapiens, UniProt P50549 1-477)
Sequence of ETV1 (P50549 whole entry): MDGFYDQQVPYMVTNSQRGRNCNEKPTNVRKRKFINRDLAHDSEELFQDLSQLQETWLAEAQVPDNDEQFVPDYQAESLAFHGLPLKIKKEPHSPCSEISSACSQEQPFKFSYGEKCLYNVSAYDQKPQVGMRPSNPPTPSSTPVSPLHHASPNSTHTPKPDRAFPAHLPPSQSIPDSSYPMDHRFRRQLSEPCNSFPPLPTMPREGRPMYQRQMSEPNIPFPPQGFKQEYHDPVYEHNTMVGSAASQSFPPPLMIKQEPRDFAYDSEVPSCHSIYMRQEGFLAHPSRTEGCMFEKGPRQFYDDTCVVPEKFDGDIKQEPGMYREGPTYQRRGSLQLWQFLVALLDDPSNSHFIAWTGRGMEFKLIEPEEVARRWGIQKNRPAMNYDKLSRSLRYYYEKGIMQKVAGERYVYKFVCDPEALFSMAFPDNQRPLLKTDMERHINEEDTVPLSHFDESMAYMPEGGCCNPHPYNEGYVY
Outline: as §1

ERF = target: T3, ERF (Homo sapiens, UniProt P50548 1-548)
T3 sequence: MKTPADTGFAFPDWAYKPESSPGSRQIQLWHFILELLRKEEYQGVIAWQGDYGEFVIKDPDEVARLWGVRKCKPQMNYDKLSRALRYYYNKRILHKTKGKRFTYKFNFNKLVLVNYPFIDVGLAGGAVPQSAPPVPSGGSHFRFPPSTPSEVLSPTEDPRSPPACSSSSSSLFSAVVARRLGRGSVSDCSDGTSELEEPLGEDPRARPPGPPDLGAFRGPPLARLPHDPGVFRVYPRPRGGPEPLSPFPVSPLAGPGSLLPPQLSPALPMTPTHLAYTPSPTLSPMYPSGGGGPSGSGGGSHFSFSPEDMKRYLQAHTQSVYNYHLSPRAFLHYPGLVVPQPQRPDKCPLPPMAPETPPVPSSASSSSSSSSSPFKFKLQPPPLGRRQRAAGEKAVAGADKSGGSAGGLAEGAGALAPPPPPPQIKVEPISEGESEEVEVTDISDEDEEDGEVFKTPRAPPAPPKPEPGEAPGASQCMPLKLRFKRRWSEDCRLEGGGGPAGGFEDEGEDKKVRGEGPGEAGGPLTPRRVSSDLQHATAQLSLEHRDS
Outline: as §1

ETV3L = target: T4, ETV3L (Homo sapiens, UniProt Q6ZN32 1-361)
T4 sequence: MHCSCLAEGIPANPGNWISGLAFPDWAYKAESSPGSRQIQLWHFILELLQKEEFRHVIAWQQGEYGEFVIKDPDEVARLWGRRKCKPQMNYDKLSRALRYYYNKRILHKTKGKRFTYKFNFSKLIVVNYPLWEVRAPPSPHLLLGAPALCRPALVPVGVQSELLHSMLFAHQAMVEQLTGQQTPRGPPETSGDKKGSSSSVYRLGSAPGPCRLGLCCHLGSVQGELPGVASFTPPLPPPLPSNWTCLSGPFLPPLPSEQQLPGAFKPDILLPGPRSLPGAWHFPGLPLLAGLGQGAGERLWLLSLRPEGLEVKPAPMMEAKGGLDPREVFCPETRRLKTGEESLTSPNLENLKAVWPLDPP
Outline: as §1

ETS2 = target: T5, ETS2 (Homo sapiens, UniProt P15036 1-469)
T5 sequence: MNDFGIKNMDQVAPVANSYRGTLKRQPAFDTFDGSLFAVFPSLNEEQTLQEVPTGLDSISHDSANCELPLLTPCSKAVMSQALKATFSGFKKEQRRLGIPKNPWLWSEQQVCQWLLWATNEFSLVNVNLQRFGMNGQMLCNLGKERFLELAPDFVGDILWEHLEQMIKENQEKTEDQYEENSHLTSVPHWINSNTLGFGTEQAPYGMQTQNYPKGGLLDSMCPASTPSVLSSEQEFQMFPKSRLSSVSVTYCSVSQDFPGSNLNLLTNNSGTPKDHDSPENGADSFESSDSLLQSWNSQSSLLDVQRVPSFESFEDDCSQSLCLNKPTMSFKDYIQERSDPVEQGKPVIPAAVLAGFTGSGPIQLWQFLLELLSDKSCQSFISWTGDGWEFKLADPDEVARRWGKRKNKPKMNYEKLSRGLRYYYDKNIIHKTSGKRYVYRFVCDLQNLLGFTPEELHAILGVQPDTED
Outline: as §1

SPDEF = target: T6, SPDEF (Homo sapiens, UniProt O95238 1-335)
T6 sequence: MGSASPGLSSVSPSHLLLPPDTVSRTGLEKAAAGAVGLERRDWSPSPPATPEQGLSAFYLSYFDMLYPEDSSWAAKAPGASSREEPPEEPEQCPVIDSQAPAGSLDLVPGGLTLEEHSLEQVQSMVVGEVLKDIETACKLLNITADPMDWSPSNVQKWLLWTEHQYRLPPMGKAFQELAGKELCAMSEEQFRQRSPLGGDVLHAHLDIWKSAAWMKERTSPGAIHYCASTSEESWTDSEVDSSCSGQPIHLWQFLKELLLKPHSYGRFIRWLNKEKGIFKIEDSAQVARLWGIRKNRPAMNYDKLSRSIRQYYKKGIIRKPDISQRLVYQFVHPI
Outline: as §1

ELF5 = target: T7, ELF5 (Homo sapiens, UniProt Q9UKW6-2 1-255)
T7 sequence: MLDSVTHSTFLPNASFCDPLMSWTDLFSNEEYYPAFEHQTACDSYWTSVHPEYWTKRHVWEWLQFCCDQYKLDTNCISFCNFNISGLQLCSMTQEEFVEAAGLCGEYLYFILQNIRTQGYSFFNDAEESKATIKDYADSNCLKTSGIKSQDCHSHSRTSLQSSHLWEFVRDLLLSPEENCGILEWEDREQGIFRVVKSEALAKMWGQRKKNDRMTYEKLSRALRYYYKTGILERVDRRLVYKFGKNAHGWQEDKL
Outline: as §1

ETV3 = target: T8, ETV3 (Homo sapiens, UniProt P41162-2 1-143)
T8 sequence: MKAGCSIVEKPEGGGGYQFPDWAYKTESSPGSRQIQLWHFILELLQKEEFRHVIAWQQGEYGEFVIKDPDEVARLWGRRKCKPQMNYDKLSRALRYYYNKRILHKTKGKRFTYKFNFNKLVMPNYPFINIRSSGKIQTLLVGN
Outline: as §1

ETV6 = ETV6 (Homo sapiens, UniProt P41212 1-452)
Sequence of ETV6 (P41212 whole entry): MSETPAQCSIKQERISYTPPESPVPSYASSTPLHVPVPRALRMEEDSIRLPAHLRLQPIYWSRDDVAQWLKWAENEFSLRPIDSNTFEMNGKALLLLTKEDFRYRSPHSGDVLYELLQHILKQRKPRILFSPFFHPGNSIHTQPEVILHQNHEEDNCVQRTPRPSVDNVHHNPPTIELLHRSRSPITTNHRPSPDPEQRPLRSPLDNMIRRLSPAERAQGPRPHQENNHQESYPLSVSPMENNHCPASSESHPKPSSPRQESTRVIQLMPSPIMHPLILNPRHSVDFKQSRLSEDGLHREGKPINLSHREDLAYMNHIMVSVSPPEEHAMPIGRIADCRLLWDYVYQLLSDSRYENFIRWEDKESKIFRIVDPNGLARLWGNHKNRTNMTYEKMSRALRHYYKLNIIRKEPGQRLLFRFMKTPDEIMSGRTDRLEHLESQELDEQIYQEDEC
Outline: as §1

Sequence: GATCCA
- binding signal (ELK4): 1.03 fold enrichment (6-mer frequency, TF over GST control)
- binding signal (ELF3): 1.15 fold enrichment (6-mer frequency, TF over GST control)
- binding signal (CRX): 1.23 fold enrichment (6-mer frequency, TF over GST control)
- binding signal (ETV1): 1.07 fold enrichment (6-mer frequency, TF over GST control)
- binding signal (ERF): 1.03 fold enrichment (6-mer frequency, TF over GST control)
- binding signal (ETV3L): 1.06 fold enrichment (6-mer frequency, TF over GST control)
- binding signal (ETS2): 1.09 fold enrichment (6-mer frequency, TF over GST control)
- binding signal (SPDEF): 1.17 fold enrichment (6-mer frequency, TF over GST control)
- binding signal (ELF5): 1.03 fold enrichment (6-mer frequency, TF over GST control)
- binding signal (ETV3): 1.05 fold enrichment (6-mer frequency, TF over GST control)
- binding signal (ETV6): 1.05 fold enrichment (6-mer frequency, TF over GST control)
